This note sets out measurements from the supplement of paper PMC7156485.

± gives the standard deviation of the averaged measurements.

Holding throughout (settings): concentration: 10 µM; 24 h
Assay [1] relates to HCC1569. Briefly: cell number relative to DMSO (% of DMSO); higher = more cells (less growth inhibition / toxicity). The gist of the method:
(§1)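 For HCC1569 and TDF cells, compounds at 10 µM were applied for 24 h at 37 °C in triplicate in 384-well plates. Cells were fixed in 3.7% formaldehyde, stained for H1.0 and with DAPI, and imaged at ×10 over six fields per well. The endpoint, H1.0 nuclear intensity or cell number, is shown as percent of the plate control using the median of replicates. Positional effects were smoothed for HCC1569 only.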

In assay [2] the test system is TDF. The assay is described as above. Put shortly:
as §1

The test system of assay [3] is TDF. Briefly: H1.0 immunofluorescence intensity relative to DMSO (% of DMSO); higher = stronger H1.0 induction, active = 120 or more. The gist of the method:
as §1

The test system of assay [4] is HCC1569. Briefly: H1.0 immunofluorescence intensity relative to DMSO (% of DMSO); higher = stronger H1.0 induction, active = 140 or more. The gist of the method:
as §1
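Throughout, for H1.0 immunofluorescence intensity relative to DMSO: TDF is a line of transformed human dermal fibroblasts of mesenchymal origin.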
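Throughout, for cell number relative to DMSO: TDF denotes transformed human dermal fibroblasts of mesenchymal origin.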

As for `CN(C)c1ccc(O)c2c1CC1CC3C(N(C)C)C(=O)C(C(N)=O)=C(O)C3(O)C(=O)C1=C2O.Cl` (stereo unspecified), the cell number with HCC1569 [1] is 99.2; in the assay on TDF [2], 96.9. Moreover, the H1.0 immunofluorescence intensity in the assay with TDF [3] was 95.5 (inactive); with HCC1569 [4], 91.5 (inactive).
The matching figures for `COc1ccc(-c2cc(=S)ss2)cc1` [Anethole trithione]: 93.6, 104, 98.2 (inactive) and 103 (inactive).
On the same counts, the results for `Br.Oc1ccc(C2CNCCc3c2cc(O)c(O)c3Cl)cc1` (stereo unspecified) [Fenoldopam bromide] are 103, 100, 86.4 (inactive) and 99.2 (inactive).
For the compound `Cl.OC(CN1CCN(c2cccc(Cl)c2)CC1)C(c1ccccc1)c1ccccc1` (stereo unspecified), the figures for the cell number in the assay with HCC1569 [1] and in the assay on TDF [2] were 102 and 111, respectively. The results for the H1.0 immunofluorescence intensity in the assay on TDF [3] and in the assay with HCC1569 [4] were 94.8 (inactive) and 88.3 (inactive), respectively.
With `COc1ccccc1N1CCN(CCCCNC(=O)c2ccc3ccccc3c2)CC1` [N-{4-[4-(2-methoxyphenyl)-1-piperazinyl]butyl}-2-naphthamide], the cell number in the assay with HCC1569 [1] was 96.6; with TDF [2], 98.1. Further, the H1.0 immunofluorescence intensity is 96.7 (inactive) with TDF [3] and 114 (inactive) with HCC1569 [4].
For the compound `CCC=CCC=CCC=CCC=CCC=CCCCC(=O)O`, the cell number turned out to be 98 in the assay with HCC1569 [1] and 102 with TDF [2]. Also, the H1.0 immunofluorescence intensity with TDF [3] is 90.4 (inactive); in the assay on HCC1569 [4], 96.4 (inactive).
Consider `COc1cc(C(=O)OCCCCN=C(N)N)cc(OC)c1O`, for which the cell number is 103 in the assay on HCC1569 [1] and 95.8 in the assay on TDF [2]. The H1.0 immunofluorescence intensity with TDF [3] is 102 (inactive); in the assay on HCC1569 [4], 104 (inactive).
On the same counts, the results for `CCCCCCCCCCCCCCCCOCC(COP(=O)([O-])OCC[N+](C)(C)C)OC` (stereo unspecified) [1-Hexadecyl-2-methylglycero-3 PC] are 101, 95.4, 104 (inactive) and 102 (inactive).
As for `CCCCCCCCC#CCC#CCC#CCCCC(=O)O` [5,8,11-Eicosatriynoic acid], the cell number stood at 97.5 ± 3.3 in the assay with HCC1569 [1] and 97.3 ± 8 with TDF [2]. Besides, the H1.0 immunofluorescence intensity is 107 (inactive) with TDF [3] and 98.5 (inactive) in the assay on HCC1569 [4].
Consider `Cc1ccc(-c2nn(C(C)(C)C)c3ncnc(N)c23)cc1`, for which the cell number in the assay with HCC1569 [1] stood at 69.8; in the assay with TDF [2], 109. In addition, the H1.0 immunofluorescence intensity was 94.8 (inactive) with TDF [3] and 188 (active) in the assay on HCC1569 [4].
On the same counts, the results for `CCCCCCCCC=CCCCCCCCC(=O)OCC(CO)OC(C)=O` (stereo unspecified) [1-Oleoyl-2-acetyl-glycerol] are 98.9, 106, 89.4 (inactive) and 106 (inactive).
For `NCC(O)c1ccc(O)c(O)c1.O=C(O)C(O)C(O)C(=O)O` (stereo not drawn) [L(-)-Norepinephrine bitartrate], the cell number in the assay on HCC1569 [1] was found to be 109; with TDF [2] it was 106. Further, the figures for the H1.0 immunofluorescence intensity in the assay with TDF [3] and in the assay with HCC1569 [4] were 95.8 (inactive) and 94.6 (inactive), respectively.
Regarding `CC(C=CC1(O)C(C)=CC(=O)CC1(C)C)=CC(=O)O` (racemic), the cell number in the assay with HCC1569 [1] and in the assay on TDF [2] was 103 in each case. Also, the values for the H1.0 immunofluorescence intensity in the assay on TDF [3] and in the assay on HCC1569 [4] were 99.5 (inactive) and 88.1 (inactive), respectively.
Turning to `CCOC(=O)CNC(=O)[C@@H]1CCCN1C(=O)Cc1ccccc1`, the cell number in the assay with HCC1569 [1] amounted to 102; in the assay on TDF [2], 109. The H1.0 immunofluorescence intensity was 97.4 (inactive) in the assay with TDF [3] and 87.1 (inactive) in the assay on HCC1569 [4].
As to `CCCC(CCC)C(N)=O` [2-propylpentanamide], the values for the cell number with HCC1569 [1] and in the assay on TDF [2] were 112 and 106, respectively. Moreover, the H1.0 immunofluorescence intensity in the assay with TDF [3] was 97 (inactive); in the assay with HCC1569 [4], 95.6 (inactive).
As to `COc1cc(C=CC(=O)CC(=O)C=Cc2ccc(O)c(OC)c2)ccc1O` [Curcumin], the cell number in the assay with HCC1569 [1] came to 71.3; in the assay on TDF [2], 62.7. In addition, the values for the H1.0 immunofluorescence intensity with TDF [3] and with HCC1569 [4] were 106 (inactive) and 139 (inactive), respectively.
Regarding `CCCCCC(O)CCC1C(O)CC(=O)C1CCCCCCC(=O)O` (stereo unspecified) [13,14-Dihydro-prostaglandin E1], the cell number was found to be 97.1 with HCC1569 [1] and 104 in the assay on TDF [2]. Further, the H1.0 immunofluorescence intensity was 94.9 (inactive) in the assay on TDF [3] and 103 (inactive) in the assay with HCC1569 [4].
`Clc1ccc(C(Cn2ccnc2)OCc2ccsc2Cl)c(Cl)c1` (stereo unspecified) [Tioconazole]: the cell number in the assay with HCC1569 [1] is 102; in the assay with TDF [2], 94.9. In addition, the H1.0 immunofluorescence intensity in the assay on TDF [3] was 103 (inactive); in the assay with HCC1569 [4], 113 (inactive).
With `COc1ccc(S(=O)(=O)Nc2cc(Cl)cc(Cl)c2OC)cc1N1CCNCC1.Cl`, the cell number in the assay on HCC1569 [1] and in the assay on TDF [2] was 100 throughout. Further, the H1.0 immunofluorescence intensity in the assay on TDF [3] is 93.4 (inactive); in the assay on HCC1569 [4], 99.9 (inactive).
For `O=c1ccc2cc(O)c(O)cc2o1` [Esculetin], the figures for the cell number in the assay on HCC1569 [1] and in the assay with TDF [2] were 101 and 94.7, respectively. Besides, the H1.0 immunofluorescence intensity is 99.6 (inactive) with TDF [3] and 101 (inactive) in the assay on HCC1569 [4].
As to `CCN(CC)CCCC(C)Nc1c2ccc(Cl)cc2nc2ccc(OC)cc12` (stereo unspecified) [Quinacrine], the cell number with HCC1569 [1] was determined as 89.3; with TDF [2], 39.5. The H1.0 immunofluorescence intensity with TDF [3] is 118 (inactive); with HCC1569 [4], 180 (active).
With `O=c1[nH]c2cc(C(F)(F)F)ccc2n1-c1cc(C(F)(F)F)ccc1O`, the figures for the cell number with HCC1569 [1] and in the assay on TDF [2] were 101 and 95.9, respectively. Further, the H1.0 immunofluorescence intensity in the assay with TDF [3] is 96.6 (inactive); in the assay with HCC1569 [4], 98.4 (inactive).
With `CC(C)(C)NC(=O)C1CCC2C3CCC4NC(=O)C=CC4(C)C3CCC12C` (stereo unspecified) [Finasteride], the values for the cell number with HCC1569 [1] and with TDF [2] were 102 and 97.4, respectively. Besides, the H1.0 immunofluorescence intensity with TDF [3] was 95.4 (inactive); with HCC1569 [4] it was 108 (inactive).
As for `NS(=O)(=O)c1cc2c(cc1Cl)NCNS2(=O)=O` [Hydrochlorothiazide], the figures for the cell number with HCC1569 [1] and in the assay on TDF [2] were 105 and 107, respectively. Moreover, the H1.0 immunofluorescence intensity was 90.9 (inactive) in the assay on TDF [3] and 89.9 (inactive) in the assay on HCC1569 [4].
